Experimental data from the supplement of paper PMC7411054.
Counter-ions that a name gives are not always drawn.

What was measured:
Experiment in all cases: phenotypically active (imaging signature differs from DMSO and reproducible) at any of 0.3-9 uM (binary (1 = active, 0 = inactive)); higher = active
Conditions in all cases: treatment time: 24 h
[1] = test system: A549-ACTB-RAB5A
Outline: (§1)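 The reporter lines, fifteen in total and built by gene editing in A549, HepG2 and WPMY1 cells, used BFP for segmentation alongside GFP and RFP/FusionRed markers. Each was treated at 0.3, 1, 3 or 9 µM for 24 h in four wells and then imaged live, with live-cell features normalised to solvent control wells. Deviation meant ≥3 of 4 wells beyond the 95th percentile of control Euclidean distances; reproducibility meant a median replicate Pearson correlation above the 95th percentile of non-replicates. Only conditions meeting both were scored as phenotypically active.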

[2] = test system: A549-CANX-COX4
Outline: as §1

[3] = test system: A549-GM130-SQSTM1
Outline: as §1

[4] = test system: A549-TP53BP1-CLTA
Outline: as §1

[5] = test system: A549-TUBA1B-RELA
Outline: as §1

[6] = test system: HepG2-ACTB-RAB5A
Outline: as §1

[7] = test system: HepG2-CANX-COX4
Outline: as §1

[8] = test system: HepG2-GM130-SQSTM1
Outline: as §1

[9] = test system: HepG2-TP53BP1-CLTA
Outline: as §1

[10] = test system: HepG2-TUBA1B-RELA
Outline: as §1

[11] = test system: WPMY1-ACTB-RAB5A
Outline: as §1

[12] = test system: WPMY1-CANX-COX4
Outline: as §1

[13] = test system: WPMY1-GM130-SQSTM1
Outline: as §1

[14] = test system: WPMY1-TP53BP1-CLTA
Outline: as §1

[15] = test system: WPMY1-TUBA1B-RELA
Outline: as §1

Measured: phenotypically active

Oc1cc(O)c2c(c1)O[C@H](c1ccc(O)c(O)c1)[C@@H](O)C2 [Epicatechin-(-)]
inactive: [1] 0 | [2] 0 | [3] 0 | [4] 0 | [5] 0 | [6] 0 | [7] 0 | [8] 0 | [9] 0 | [10] 0 | [11] 0 | [12] 0 | [13] 0 | [14] 0 | [15] 0

OCC(CO)N[C@H]1C[C@](O)(CO)[C@@H](O)[C@H](O)[C@H]1O [Voglibose]
inactive: [1] 0 | [2] 0 | [3] 0 | [4] 0 | [5] 0 | [6] 0 | [7] 0 | [8] 0 | [9] 0 | [10] 0 | [11] 0 | [12] 0 | [13] 0 | [14] 0 | [15] 0

Cc1nc(=O)c2c([nH]1)CCSC2
inactive: [1] 0 | [2] 0 | [3] 0 | [4] 0 | [5] 0 | [6] 0 | [7] 0 | [8] 0 | [9] 0 | [10] 0 | [11] 0 | [12] 0 | [13] 0 | [14] 0 | [15] 0

c1ccc2c(c1)CN1CCCC1=N2 [Desoxypeganine Hydrochloride]
inactive: [1] 0 | [2] 0 | [3] 0 | [4] 0 | [5] 0 | [6] 0 | [7] 0 | [8] 0 | [9] 0 | [10] 0 | [11] 0 | [12] 0 | [13] 0 | [14] 0 | [15] 0

COc1ccc([C@H]2CNC(=O)C2)cc1OC1CCCC1 [(S)-(+)-Rolipram]
inactive: [1] 0 | [2] 0 | [3] 0 | [4] 0 | [5] 0 | [6] 0 | [7] 0 | [8] 0 | [9] 0 | [10] 0 | [11] 0 | [12] 0 | [13] 0 | [14] 0 | [15] 0

COC(=O)c1ccc(N2CCN(C)CC2)c(NC(=O)c2cccc(OC)c2)c1
inactive: [1] 0 | [2] 0 | [3] 0 | [4] 0 | [5] 0 | [6] 0 | [7] 0 | [8] 0 | [9] 0 | [10] 0 | [11] 0 | [12] 0 | [13] 0 | [14] 0 | [15] 0

NNCCc1ccccc1 [phenelzine]
inactive: [1] 0 | [2] 0 | [3] 0 | [4] 0 | [5] 0 | [6] 0 | [7] 0 | [8] 0 | [9] 0 | [10] 0 | [11] 0 | [12] 0 | [13] 0 | [14] 0 | [15] 0

c1ccc2c(c1)CCCC2C1=NCCN1 (stereo not given) [tetrahydrozoline]
inactive: [1] 0 | [2] 0 | [3] 0 | [4] 0 | [5] 0 | [6] 0 | [7] 0 | [8] 0 | [9] 0 | [10] 0 | [11] 0 | [12] 0 | [13] 0 | [14] 0 | [15] 0

O=c1ncccn1[C@@H]1O[C@H](CO)[C@@H](O)[C@H]1O [Zebularine]
inactive: [1] 0 | [2] 0 | [3] 0 | [4] 0 | [5] 0 | [6] 0 | [7] 0 | [8] 0 | [9] 0 | [10] 0 | [11] 0 | [12] 0 | [13] 0 | [14] 0 | [15] 0

O=C(c1cccc(Br)c1)N1CCC(N2CCCC2)CC1 [UNC 926 hydrochloride]
inactive: [1] 0 | [2] 0 | [3] 0 | [4] 0 | [5] 0 | [6] 0 | [7] 0 | [8] 0 | [9] 0 | [10] 0 | [11] 0 | [12] 0 | [13] 0 | [14] 0 | [15] 0

CC1(C)[C@@H](O)CC[C@]2(C)[C@H]3C(=O)C=C4[C@@H]5C[C@@](C)(C(=O)O)CC[C@]5(C)CC[C@@]4(C)[C@]3(C)CC[C@@H]12 [Glycyrrhetinic Acid]
inactive: [1] 0 | [2] 0 | [3] 0 | [4] 0 | [5] 0 | [6] 0 | [7] 0 | [8] 0 | [9] 0 | [10] 0 | [11] 0 | [12] 0 | [13] 0 | [14] 0 | [15] 0

NS(=O)(=O)c1cc2c(cc1Cl)N=C(CSCc1ccccc1)NS2(=O)=O [benzthiazide]
inactive: [1] 0 | [2] 0 | [3] 0 | [4] 0 | [5] 0 | [6] 0 | [7] 0 | [8] 0 | [9] 0 | [10] 0 | [11] 0 | [12] 0 | [13] 0 | [14] 0 | [15] 0

N[C@@H](Cc1ccc(O)c(O)c1)C(=O)O [levodopa]
inactive: [1] 0 | [2] 0 | [3] 0 | [4] 0 | [5] 0 | [6] 0 | [7] 0 | [8] 0 | [9] 0 | [10] 0 | [11] 0 | [12] 0 | [13] 0 | [14] 0 | [15] 0

CN(CCOc1ccc(C[C@H](Nc2ccccc2C(=O)c2ccccc2)C(=O)O)cc1)c1ccccn1 [GW 1929 hydrochloride]
inactive: [1] 0 | [2] 0 | [3] 0 | [4] 0 | [5] 0 | [6] 0 | [7] 0 | [8] 0 | [9] 0 | [10] 0 | [11] 0 | [12] 0 | [13] 0 | [14] 0 | [15] 0

NS(=O)(=O)c1cc2c(cc1Cl)NC(C1CC3C=CC1C3)NS2(=O)=O (stereo not given) [cyclothiazide]
inactive: [1] 0 | [2] 0 | [3] 0 | [4] 0 | [5] 0 | [6] 0 | [7] 0 | [8] 0 | [9] 0 | [10] 0 | [11] 0 | [12] 0 | [13] 0 | [14] 0 | [15] 0

CN(C)CCc1c[nH]c2ccc(C[C@H]3COC(=O)N3)cc12 [zolmitriptan]
inactive: [1] 0 | [2] 0 | [3] 0 | [4] 0 | [5] 0 | [6] 0 | [7] 0 | [8] 0 | [9] 0 | [10] 0 | [11] 0 | [12] 0 | [13] 0 | [14] 0 | [15] 0

COc1cc(C#N)ccc1S(=O)(=O)Nc1ccc2c(c1)cc(C)c(=O)n2C
inactive: [1] 0 | [2] 0 | [3] 0 | [4] 0 | [5] 0 | [6] 0 | [7] 0 | [8] 0 | [9] 0 | [10] 0 | [11] 0 | [12] 0 | [13] 0 | [14] 0 | [15] 0

O=C1CC(c2ccc(O)cc2)Oc2cc(O)cc(O)c21 (stereo not given) [Naringenine]
inactive: [1] 0 | [2] 0 | [3] 0 | [4] 0 | [5] 0 | [6] 0 | [7] 0 | [8] 0 | [9] 0 | [10] 0 | [11] 0 | [12] 0 | [13] 0 | [14] 0 | [15] 0

Brc1c(Br)c(Br)c2[nH]nnc2c1Br
inactive: [1] 0 | [2] 0 | [3] 0 | [4] 0 | [5] 0 | [6] 0 | [7] 0 | [8] 0 | [9] 0 | [10] 0 | [11] 0 | [12] 0 | [13] 0 | [14] 0 | [15] 0

CCOC(=O)[C@H](CCc1ccccc1)N[C@H]1CCc2ccccc2N(CC(=O)O)C1=O [benazepril]
inactive: [1] 0 | [2] 0 | [3] 0 | [4] 0 | [5] 0 | [6] 0 | [7] 0 | [8] 0 | [9] 0 | [10] 0 | [11] 0 | [12] 0 | [13] 0 | [14] 0 | [15] 0

CCCc1nc(C)c2c(C)nc3ccc(OC)nc3n12
inactive: [1] 0 | [2] 0 | [3] 0 | [4] 0 | [5] 0 | [6] 0 | [7] 0 | [8] 0 | [9] 0 | [10] 0 | [11] 0 | [12] 0 | [13] 0 | [14] 0 | [15] 0

CC(C[N+](C)(C)C)OC(N)=O (stereo not given) [bethanechol]
inactive: [1] 0 | [2] 0 | [3] 0 | [4] 0 | [5] 0 | [6] 0 | [7] 0 | [8] 0 | [9] 0 | [10] 0 | [11] 0 | [12] 0 | [13] 0 | [14] 0 | [15] 0

Cc1ccc(-c2c(-c3nn(C)c4ncnc(N5CC[C@H](N6CCCCC6)C5)c34)cnn2C)cc1
inactive: [1] 0 | [2] 0 | [3] 0 | [4] 0 | [5] 0 | [6] 0 | [7] 0 | [8] 0 | [9] 0 | [10] 0 | [11] 0 | [12] 0 | [13] 0 | [14] 0 | [15] 0
